From ChEMBL document CHEMBL1961873, “Compounds: GSK PKIS; Assays: Nanosyn kinase panel” (2012)

How the values were obtained:
[1] = target: T1, Tyrosine-protein kinase receptor TYRO3 (Homo sapiens) (UniProt Q06418); details: at 1 µM
T1 sequence (whole entry): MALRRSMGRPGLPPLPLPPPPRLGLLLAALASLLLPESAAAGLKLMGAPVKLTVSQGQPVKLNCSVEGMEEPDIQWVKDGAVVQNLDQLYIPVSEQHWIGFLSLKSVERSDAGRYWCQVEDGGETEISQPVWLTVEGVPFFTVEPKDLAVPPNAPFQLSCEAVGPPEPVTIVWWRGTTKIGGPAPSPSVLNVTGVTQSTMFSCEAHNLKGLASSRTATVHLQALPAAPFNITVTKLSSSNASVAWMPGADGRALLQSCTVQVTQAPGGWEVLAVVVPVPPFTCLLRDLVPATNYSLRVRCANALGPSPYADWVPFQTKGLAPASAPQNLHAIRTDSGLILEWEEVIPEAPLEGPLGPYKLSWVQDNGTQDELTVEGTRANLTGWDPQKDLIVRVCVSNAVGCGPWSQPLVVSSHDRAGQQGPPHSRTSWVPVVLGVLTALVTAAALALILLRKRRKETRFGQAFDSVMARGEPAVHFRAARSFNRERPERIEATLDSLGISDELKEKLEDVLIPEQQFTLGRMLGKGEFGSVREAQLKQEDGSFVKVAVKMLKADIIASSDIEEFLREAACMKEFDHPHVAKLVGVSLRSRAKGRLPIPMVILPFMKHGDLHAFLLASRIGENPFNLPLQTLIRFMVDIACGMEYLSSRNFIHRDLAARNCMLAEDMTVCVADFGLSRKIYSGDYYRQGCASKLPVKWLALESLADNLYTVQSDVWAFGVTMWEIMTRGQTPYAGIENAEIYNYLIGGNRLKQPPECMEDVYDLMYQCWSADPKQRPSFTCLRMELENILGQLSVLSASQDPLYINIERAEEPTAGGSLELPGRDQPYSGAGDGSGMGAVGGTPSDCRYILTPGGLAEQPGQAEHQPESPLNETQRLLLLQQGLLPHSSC

[2] = target: Tyrosine-protein kinase Yes (Homo sapiens) (UniProt P07947); details: at 0.1 µM
[3] = target: Tyrosine-protein kinase Yes (Homo sapiens) (UniProt P07947); details: at 1 µM
[4] = target: T2, Tyrosine-protein kinase ZAP-70 (Homo sapiens) (UniProt P43403); details: at 0.1 µM
T2 sequence (whole entry): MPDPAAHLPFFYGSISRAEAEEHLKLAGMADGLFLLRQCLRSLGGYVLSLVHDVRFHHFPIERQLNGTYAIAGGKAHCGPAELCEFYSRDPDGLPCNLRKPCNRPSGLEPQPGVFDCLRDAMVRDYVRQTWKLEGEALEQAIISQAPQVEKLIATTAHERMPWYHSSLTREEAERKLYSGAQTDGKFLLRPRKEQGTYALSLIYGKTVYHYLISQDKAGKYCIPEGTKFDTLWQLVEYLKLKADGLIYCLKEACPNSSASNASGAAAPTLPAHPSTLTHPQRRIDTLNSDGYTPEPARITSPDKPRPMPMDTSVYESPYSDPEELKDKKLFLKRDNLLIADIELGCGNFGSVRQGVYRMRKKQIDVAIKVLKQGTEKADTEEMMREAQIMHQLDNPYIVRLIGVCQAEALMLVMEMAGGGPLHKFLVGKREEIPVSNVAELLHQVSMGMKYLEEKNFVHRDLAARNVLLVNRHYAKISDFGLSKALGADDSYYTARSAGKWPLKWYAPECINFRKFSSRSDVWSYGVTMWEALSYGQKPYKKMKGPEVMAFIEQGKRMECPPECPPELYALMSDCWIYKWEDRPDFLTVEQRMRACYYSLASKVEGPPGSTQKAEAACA

[5] = target: T2, Tyrosine-protein kinase ZAP-70 (Homo sapiens); details: at 1 µM
[6] = target: Serine/threonine-protein kinase B-raf (Homo sapiens) (UniProt P15056); details: at 0.1 µM
[7] = target: Serine/threonine-protein kinase B-raf (Homo sapiens) (UniProt P15056); details: at 1 µM
[8] = tested on: Serine/threonine-protein kinase B-raf (Homo sapiens), P15056 [V600E]; details: at 0.1 µM
[9] = tested on: Serine/threonine-protein kinase B-raf (Homo sapiens), P15056 [V600E]; details: at 1 µM
[10] = target: RAF proto-oncogene serine/threonine-protein kinase (Homo sapiens) (UniProt P04049); details: at 0.1 µM
[11] = target: RAF proto-oncogene serine/threonine-protein kinase (Homo sapiens) (UniProt P04049); details: at 1 µM
[12] = target: T3, Interleukin-1 receptor-associated kinase 4 (Homo sapiens) (UniProt Q9NWZ3); details: at 0.1 µM
T3 sequence (whole entry): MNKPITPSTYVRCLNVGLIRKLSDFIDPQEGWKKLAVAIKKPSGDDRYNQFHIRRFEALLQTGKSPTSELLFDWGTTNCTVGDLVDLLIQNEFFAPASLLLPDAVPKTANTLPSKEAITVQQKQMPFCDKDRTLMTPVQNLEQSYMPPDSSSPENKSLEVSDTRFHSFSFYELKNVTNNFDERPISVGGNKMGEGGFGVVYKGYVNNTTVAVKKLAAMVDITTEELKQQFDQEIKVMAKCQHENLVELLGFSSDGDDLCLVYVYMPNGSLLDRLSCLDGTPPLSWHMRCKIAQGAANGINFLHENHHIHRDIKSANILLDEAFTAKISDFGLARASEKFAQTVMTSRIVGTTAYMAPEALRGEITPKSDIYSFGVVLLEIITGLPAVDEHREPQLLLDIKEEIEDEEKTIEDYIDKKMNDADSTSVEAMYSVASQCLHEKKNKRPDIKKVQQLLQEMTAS

[13] = target: T3, Interleukin-1 receptor-associated kinase 4 (Homo sapiens); details: at 1 µM
[14] = target: Leucine-rich repeat serine/threonine-protein kinase 2 (Homo sapiens) (UniProt Q5S007); details: at 0.1 µM
[15] = target: Leucine-rich repeat serine/threonine-protein kinase 2 (Homo sapiens) (UniProt Q5S007); details: at 1 µM
[16] = tested on: Leucine-rich repeat serine/threonine-protein kinase 2 (Homo sapiens), Q5S007 [G2019S]; details: at 0.1 µM
[17] = tested on: Leucine-rich repeat serine/threonine-protein kinase 2 (Homo sapiens), Q5S007 [G2019S]; details: at 1 µM

Sequence of Leucine-rich repeat serine/threonine-protein kinase 2 (Homo sapiens) (Q5S007 whole entry): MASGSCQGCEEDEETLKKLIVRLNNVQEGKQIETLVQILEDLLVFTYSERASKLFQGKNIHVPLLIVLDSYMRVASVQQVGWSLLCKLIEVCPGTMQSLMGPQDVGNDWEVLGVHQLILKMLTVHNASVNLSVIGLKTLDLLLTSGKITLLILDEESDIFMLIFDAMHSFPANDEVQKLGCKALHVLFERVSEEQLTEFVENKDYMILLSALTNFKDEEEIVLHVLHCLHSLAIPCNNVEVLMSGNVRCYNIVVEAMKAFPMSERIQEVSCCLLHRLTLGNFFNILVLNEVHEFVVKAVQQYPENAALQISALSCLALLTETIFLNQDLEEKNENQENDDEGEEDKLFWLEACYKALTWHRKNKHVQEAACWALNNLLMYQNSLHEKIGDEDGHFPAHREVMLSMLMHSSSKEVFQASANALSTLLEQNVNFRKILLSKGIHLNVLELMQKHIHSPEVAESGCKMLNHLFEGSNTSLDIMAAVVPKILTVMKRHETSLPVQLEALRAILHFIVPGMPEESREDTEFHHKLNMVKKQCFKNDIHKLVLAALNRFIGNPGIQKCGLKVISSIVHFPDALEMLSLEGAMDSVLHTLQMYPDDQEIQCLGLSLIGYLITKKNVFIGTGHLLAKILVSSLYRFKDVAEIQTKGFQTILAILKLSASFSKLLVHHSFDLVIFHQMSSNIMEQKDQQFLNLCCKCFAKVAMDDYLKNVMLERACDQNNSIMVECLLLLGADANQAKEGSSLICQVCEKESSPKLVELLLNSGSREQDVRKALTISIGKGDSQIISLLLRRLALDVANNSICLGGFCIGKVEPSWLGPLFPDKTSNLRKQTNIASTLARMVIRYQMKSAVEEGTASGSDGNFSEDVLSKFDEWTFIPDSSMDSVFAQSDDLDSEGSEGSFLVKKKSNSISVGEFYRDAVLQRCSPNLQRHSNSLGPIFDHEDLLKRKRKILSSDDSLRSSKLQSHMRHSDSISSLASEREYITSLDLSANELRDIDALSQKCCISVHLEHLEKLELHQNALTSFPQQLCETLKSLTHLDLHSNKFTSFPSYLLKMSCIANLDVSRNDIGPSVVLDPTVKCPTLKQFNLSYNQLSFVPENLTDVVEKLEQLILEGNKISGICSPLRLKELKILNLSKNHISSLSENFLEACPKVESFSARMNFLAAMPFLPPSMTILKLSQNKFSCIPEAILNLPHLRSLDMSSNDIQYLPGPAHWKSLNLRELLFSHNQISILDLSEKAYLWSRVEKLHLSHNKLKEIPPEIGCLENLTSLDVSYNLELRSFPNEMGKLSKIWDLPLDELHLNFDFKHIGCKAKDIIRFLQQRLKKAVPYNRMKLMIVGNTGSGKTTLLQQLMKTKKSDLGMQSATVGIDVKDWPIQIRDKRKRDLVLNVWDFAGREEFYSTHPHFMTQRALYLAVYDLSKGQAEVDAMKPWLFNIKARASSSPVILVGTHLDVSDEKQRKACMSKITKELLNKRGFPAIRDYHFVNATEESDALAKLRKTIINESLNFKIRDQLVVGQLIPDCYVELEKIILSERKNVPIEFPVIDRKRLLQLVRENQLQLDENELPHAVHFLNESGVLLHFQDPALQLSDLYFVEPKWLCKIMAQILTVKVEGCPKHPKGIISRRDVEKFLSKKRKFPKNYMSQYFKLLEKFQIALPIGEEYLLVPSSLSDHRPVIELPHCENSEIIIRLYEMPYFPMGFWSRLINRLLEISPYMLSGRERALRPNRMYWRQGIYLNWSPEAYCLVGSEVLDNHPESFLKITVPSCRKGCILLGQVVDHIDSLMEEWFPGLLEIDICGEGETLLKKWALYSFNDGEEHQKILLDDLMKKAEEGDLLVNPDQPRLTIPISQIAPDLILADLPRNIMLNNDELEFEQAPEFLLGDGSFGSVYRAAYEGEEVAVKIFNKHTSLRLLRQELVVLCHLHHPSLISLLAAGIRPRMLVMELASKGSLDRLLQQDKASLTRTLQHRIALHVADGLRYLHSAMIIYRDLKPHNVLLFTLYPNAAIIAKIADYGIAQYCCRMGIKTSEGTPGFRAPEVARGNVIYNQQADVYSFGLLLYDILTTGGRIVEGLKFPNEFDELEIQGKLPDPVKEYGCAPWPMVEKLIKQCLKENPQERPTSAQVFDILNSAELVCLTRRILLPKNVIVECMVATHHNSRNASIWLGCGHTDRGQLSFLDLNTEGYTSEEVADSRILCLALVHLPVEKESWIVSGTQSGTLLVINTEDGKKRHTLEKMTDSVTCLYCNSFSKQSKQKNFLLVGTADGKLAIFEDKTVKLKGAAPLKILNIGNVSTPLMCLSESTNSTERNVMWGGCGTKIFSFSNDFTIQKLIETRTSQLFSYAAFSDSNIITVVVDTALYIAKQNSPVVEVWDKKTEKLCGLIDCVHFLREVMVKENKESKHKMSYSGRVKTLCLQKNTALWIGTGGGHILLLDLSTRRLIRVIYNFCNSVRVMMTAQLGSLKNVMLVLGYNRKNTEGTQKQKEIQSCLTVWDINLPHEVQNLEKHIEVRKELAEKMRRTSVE
Sequence of RAF proto-oncogene serine/threonine-protein kinase (Homo sapiens) (P04049 whole entry): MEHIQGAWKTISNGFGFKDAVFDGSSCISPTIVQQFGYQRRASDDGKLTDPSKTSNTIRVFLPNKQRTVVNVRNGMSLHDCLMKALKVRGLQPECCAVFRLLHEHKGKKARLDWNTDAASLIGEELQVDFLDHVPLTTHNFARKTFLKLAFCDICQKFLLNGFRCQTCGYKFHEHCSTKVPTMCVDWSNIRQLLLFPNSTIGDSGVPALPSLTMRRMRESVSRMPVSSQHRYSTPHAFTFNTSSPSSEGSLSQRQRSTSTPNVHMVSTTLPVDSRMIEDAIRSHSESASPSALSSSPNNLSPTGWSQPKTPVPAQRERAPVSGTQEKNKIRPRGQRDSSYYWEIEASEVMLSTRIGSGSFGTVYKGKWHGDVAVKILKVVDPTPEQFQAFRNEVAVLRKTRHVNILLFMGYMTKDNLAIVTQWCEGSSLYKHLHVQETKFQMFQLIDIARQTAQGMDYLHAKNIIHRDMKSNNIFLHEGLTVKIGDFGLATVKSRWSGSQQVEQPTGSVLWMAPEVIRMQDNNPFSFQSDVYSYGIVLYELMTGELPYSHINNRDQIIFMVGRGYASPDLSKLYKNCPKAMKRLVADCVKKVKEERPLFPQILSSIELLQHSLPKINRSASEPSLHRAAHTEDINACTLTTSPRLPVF
Sequence of Serine/threonine-protein kinase B-raf (Homo sapiens) (P15056 whole entry): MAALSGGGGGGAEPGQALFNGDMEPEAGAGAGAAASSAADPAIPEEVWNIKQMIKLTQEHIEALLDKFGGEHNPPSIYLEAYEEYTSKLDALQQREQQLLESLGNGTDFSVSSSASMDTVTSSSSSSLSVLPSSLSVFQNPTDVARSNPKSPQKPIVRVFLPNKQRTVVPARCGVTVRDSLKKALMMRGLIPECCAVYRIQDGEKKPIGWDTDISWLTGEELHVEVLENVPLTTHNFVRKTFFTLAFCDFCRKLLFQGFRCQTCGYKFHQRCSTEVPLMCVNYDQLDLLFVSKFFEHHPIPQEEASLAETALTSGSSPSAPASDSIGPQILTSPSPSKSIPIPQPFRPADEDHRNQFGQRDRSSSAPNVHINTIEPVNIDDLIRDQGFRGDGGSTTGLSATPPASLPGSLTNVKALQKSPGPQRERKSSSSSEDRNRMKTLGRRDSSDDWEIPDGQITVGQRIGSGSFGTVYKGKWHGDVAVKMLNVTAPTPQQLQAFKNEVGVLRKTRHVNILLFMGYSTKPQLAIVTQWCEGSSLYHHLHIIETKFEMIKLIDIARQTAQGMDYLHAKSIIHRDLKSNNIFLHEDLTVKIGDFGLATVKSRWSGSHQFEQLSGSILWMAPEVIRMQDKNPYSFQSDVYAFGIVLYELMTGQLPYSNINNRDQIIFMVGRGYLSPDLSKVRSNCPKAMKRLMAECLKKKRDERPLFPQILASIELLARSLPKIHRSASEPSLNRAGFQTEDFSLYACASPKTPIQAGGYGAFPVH
Sequence of Leucine-rich repeat serine/threonine-protein kinase 2 (Homo sapiens), Q5S007 [G2019S] (Q5S007 whole entry G2019S): as the sequence (Q5S007 whole entry) above, with G2019S counted along it
Sequence of Tyrosine-protein kinase Yes (Homo sapiens) (P07947 2-543 limits assumed): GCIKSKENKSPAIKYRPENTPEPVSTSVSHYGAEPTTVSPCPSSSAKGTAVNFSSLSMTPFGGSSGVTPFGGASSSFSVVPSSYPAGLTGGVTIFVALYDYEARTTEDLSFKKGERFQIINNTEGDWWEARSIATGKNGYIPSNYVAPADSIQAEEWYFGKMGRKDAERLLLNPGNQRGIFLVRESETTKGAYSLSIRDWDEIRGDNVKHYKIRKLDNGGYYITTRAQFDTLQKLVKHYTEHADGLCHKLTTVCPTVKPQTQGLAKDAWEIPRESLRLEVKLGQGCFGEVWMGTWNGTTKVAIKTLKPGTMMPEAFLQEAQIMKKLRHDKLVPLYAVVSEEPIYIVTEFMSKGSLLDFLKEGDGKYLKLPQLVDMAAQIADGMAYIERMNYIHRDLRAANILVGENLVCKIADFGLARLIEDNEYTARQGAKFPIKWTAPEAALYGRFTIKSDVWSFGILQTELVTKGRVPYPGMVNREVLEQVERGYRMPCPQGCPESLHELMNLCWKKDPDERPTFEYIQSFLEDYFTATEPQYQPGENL
Sequence of Serine/threonine-protein kinase B-raf (Homo sapiens), P15056 [V600E] (P15056 whole entry V600E): as the sequence (P15056 whole entry) above, with V600E counted along it

SMILES	inhibition [1] [%]	inhibition [2] [%]	inhibition [3] [%]	inhibition [4] [%]	inhibition [5] [%]	inhibition [6] [%]	inhibition [7] [%]	inhibition [8] [%]	inhibition [9] [%]	inhibition [10] [%]	inhibition [11] [%]	inhibition [12] [%]	inhibition [13] [%]	inhibition [14] [%]	inhibition [15] [%]	inhibition [16] [%]	inhibition [17] [%]
O=C(Nc1n[nH]c2cc(-c3cc(F)ccc3F)ccc12)C1CC1	11.7	2.25	8.92	0.04	-0.4	5.1	7.61	5.62	6.3	-1.79	-0.98	2.21	1.18	2.33	3.26	1.81	6.24
O=C(Nc1n[nH]c2nc(-c3ccco3)ccc12)C1CC1	8.73	0.35	0.02	0.28	0.47	1.98	3.43	1.17	4.38	4.75	0.48	-2.9	0.56	3.59	7.47	2.37	8.01
Fc1ccc(-c2ncn(C3CCNCC3)c2-c2ccnc(Oc3ccc(Oc4ccccc4)cc3)n2)cc1	2.08	0.21	4.26	0.95	0.36	6.4	11.6	4.03	8.67	1.44	0.47	1.5	1.78	0.62	5.34	5.08	8.01
C/C(Nc1ccc(S(N)(=O)=O)cc1)=C1/C(=O)Nc2ccccc21	16.8	-1.58	14.1	-2.58	0.18	-1.47	0.23	-2.48	-0.68	-5.23	-3.52	2.06	0.3	3.27	18.4	11.4	47.1
Fc1ccc(-c2nc3n(c2-c2ccncc2)CCS3)cc1	2.33	3.03	7.29	-2.56	-1.24	5.8	7.17	5.81	5.73	1.81	-0.15	3.38	2.37	-3.58	-3.17	-0.21	-0.63
CCc1ccc(Oc2nccc(-c3c(-c4ccc(F)cc4)ncn3C3CCNCC3)n2)cc1	1.06	4.27	7.31	-0.22	-4.21	4.48	10.2	4.23	8.72	1.49	-0.51	2.21	2.52	0.68	6	3.1	6.63
C[C@@H](Oc1cc(-n2cnc3ccc(OCC4CCN(C)CC4)cc32)sc1C(N)=O)c1ccccc1Cl	6.74	2.66	15.5	4.61	6.88	8.65	10.6	6.37	5.47	3.88	8.07	2.66	6.25	8.16	17.3	11.1	33.5
COc1cc(Nc2ncc(-c3ccccc3)o2)cc(OC)c1OC	1.3	11.5	46.6	-2.95	0.62	-1.68	-1.94	-1.66	-1.09	-3.29	-4.59	-0.52	0.55	0.73	8.78	4.17	21.3
COc1cccc(-n2cnc3c(N/N=C/c4ccncc4)ncnc32)c1	4.59	7.55	36.4	-2.42	-3.33	-0.31	-1.09	-0.89	-0.68	-3.41	-4.3	-2.35	0.01	-1.76	7.17	0.11	18.1
CS(=O)(=O)CCNCc1cc(-c2cc3c(Nc4ccc(OCc5cccc(F)c5)c(Cl)c4)ncnc3s2)cs1	4.28	3.05	6.33	2.63	1.06	6.76	9.8	4.4	5.09	2.35	-3.41	2.58	3.31	0.31	4.51	1.2	5.39
Fc1ccc(-c2ncn(C3CCNCC3)c2-c2ccnc(Oc3ccc(F)c(F)c3)n2)cc1	1.35	2.3	0.42	-5.04	-3.78	6.07	6.2	4.48	4.06	-1.78	-0.68	1.33	1.17	-3.16	-4.05	0.63	2.39
c1ccc(Oc2ccc(Nc3ncc(-c4ccccc4)o3)cc2)cc1	1.97	0.58	-0.25	1.43	0.91	1.29	1.47	2.23	1.97	0.01	1.5	1.75	0.97	1.55	3.95	4.15	6.81
O=C(Nc1n[nH]c2nc(-c3ccc(O)cc3)c(Br)cc12)C1CC1	41.4	5.61	27.4	5.14	4.28	9.27	12.6	10.1	13	-1.54	3.99	3.81	3.24	5.19	14.1	6.34	22.4
Cc1ccc(C(=O)NC(C)C)cc1-c1ccc(C(=O)NCC2CC2)cc1	-0.5	-0.21	-0.56	-5.65	-1.41	-3.13	-5.03	-4.24	-2.75	-1.46	-1.23	-1.36	-0.58	-0.57	-1.69	0.59	2.07
C#Cc1cccc(Nc2ncnc3ccc(OCCCCNCCS(C)(=O)=O)cc23)c1	8.46	4.13	12.3	-1.39	-2.29	8.08	6.4	8.35	5.48	-5.79	-0.78	4.25	2.41	-4.32	1.7	-0.62	5.54
